Results: PubChem BioAssay (EPA / NIEHS)
Several values for one entry are separate records, joined by “and”; a condition that tells them apart may be missing. Equal entries are not always repeated. Records with an inconclusive call do not appear. Activity calls are given as the source filed them. How the source made its calls, unless noted: active means hit-call score of the fitted dose curve at least 0.9, where 1 is the maximum; inconclusive means response in the unintended direction; inactive means score below 0.9.

Columns and labels:
[1] = molecular target: human Caspase 10 (CASP10), CASP10 (gene 843) (UniProt Q92851); experiment: NVS_ENZ_hCASP10: NovaScreen (NVS) Enzymatic Assay for human Caspase 10 (CASP10) (AID 2283133)
Method in brief: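 Recombinant human caspase-10 from E. coli, cell-free fluorogenic substrate assay read 1 h after dosing. Primary duplicate screen at 25 uM; hits (e.g. ≥30% inhibition) run singly in concentration-response up to 50 uM, normalised to DMSO.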

[2] = molecular target: human Matrix Metalloproteinase-1 (MMP1), MMP1 (gene 4312) (UniProt P03956); experiment: NVS_ENZ_hMMP1: NovaScreen (NVS) Enzymatic Assay for human Matrix Metalloproteinase-1 (MMP1) (AID 2283181)
Method in brief: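 Human MMP1 enzyme activity measured by fluorescence 1 h after dosing, cell-free, with a specific substrate. Screened in duplicate at 25 uM; hits (e.g. 30% inhibition) run in concentration-response up to 50 uM; loss of signal versus DMSO.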

[3] = molecular target: human Protein Tyrosine Phosphatase Receptor Type C (PTPRC), PTPRC (gene 5788) (UniProt P08575); experiment: NVS_ENZ_hPTPRC: NovaScreen (NVS) Enzymatic Assay for human Protein Tyrosine Phosphatase Receptor Type C (PTPRC) (AID 2283212)
Method in brief: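 Yeast-extracted human PTPRC used in a cell-free colorimetric enzyme activity read-out, 1 h after dosing. Primary screen in duplicate at 25 uM; actives rerun in concentration-response up to 50 uM, DMSO as baseline.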

[4] = molecular target: human Aurora Kinase A - serine/threonine-protein Kinase 6 (AurA), AURKA (gene 6790) (UniProt O14965); experiment: NVS_ENZ_hAurA: NovaScreen (NVS) Enzymatic Assay for human Aurora Kinase A - serine/threonine-protein Kinase 6 (AurA) (AID 2283142)
Method in brief: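 Cell-free enzymatic assay with human Aurora A, 1 hour after dosing. Fluorescent substrate turnover detected after electrophoretic mobility shift separation of substrate and product. Screened at 25 uM, actives retested in concentration-response up to 50 uM.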

[5] = molecular target: human Epidermal Growth Factor Receptor (EGFR), EGFR (gene 1956) (UniProt P00533); experiment: NVS_ENZ_hEGFR: NovaScreen (NVS) Enzymatic Assay for human Epidermal Growth Factor Receptor (EGFR) (AID 2283151)
Method in brief: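 Cell-free kinase assay, fluorescence plus electrophoretic mobility shift separating substrate and product, read 1 hour after dosing; loss of signal vs DMSO. Duplicate screen at 25 uM, then concentration-response to 50 uM.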

[6] = molecular target: human NIMA (Never In Mitosis Gene A)-Related Kinase 2 (NEK2), NEK2 (gene 4751) (UniProt P51955); experiment: NVS_ENZ_hNEK2: NovaScreen (NVS) Enzymatic Assay for human NIMA (Never In Mitosis Gene A)-Related Kinase 2 (NEK2) (AID 2283188)
Method in brief: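 Cell-free NEK2 enzyme activity after 1 h exposure, read by fluorescence with electrophoretic mobility shift separating substrate and product. Primary screen in duplicate at 25 uM; actives then run as concentration series. Loss of signal versus DMSO scored.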

[7] = molecular target: human p21 Activated Kinase 4 (PAK4), PAK4 (gene 10298) (UniProt O96013); experiment: NVS_ENZ_hPAK4: NovaScreen (NVS) Enzymatic Assay for human p21 Activated Kinase 4 (PAK4) (AID 2283189)
Method in brief: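 Cell-free recombinant human PAK4 activity assay; fluorescent substrate and product separated by electrophoretic mobility shift, read 1 h after dosing. Initially tested in duplicate at 25 uM, relative to DMSO baseline.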

[8] = molecular target: human Raf-1 Proto-Oncogene, serine/threonine Kinase (RAF1), RAF1 (gene 5894) (UniProt P04049); experiment: NVS_ENZ_hRAF1: NovaScreen (NVS) Enzymatic Assay for human Raf-1 Proto-Oncogene, serine/threonine Kinase (RAF1) (AID 2283216)
Method in brief: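 Cell-free recombinant kinase with specific fluorescent substrate, product separated by electrophoretic mobility shift; read 1 h after dosing. Primary screen at 25 uM in duplicate; hits then run in concentration-response up to 50 uM, fitted as loss of signal versus DMSO.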

[9] = molecular target: human Tyrosine Protein Kinase Receptor Tie-2 (Tie2), TEK (gene 7010) (UniProt Q02763); experiment: NVS_ENZ_hTie2: NovaScreen (NVS) Enzymatic Assay for human Tyrosine Protein Kinase Receptor Tie-2 (Tie2) (AID 2283225)
Method in brief: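 Recombinant human Tie2 kinase activity was read cell-free by fluorescence with electrophoretic mobility shift, 1 hour after dosing. The screen used 25 uM in duplicate, then concentration-response up to 50 uM. Signal loss was scored against DMSO.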

[10] = molecular target: human Fibroblast Growth Factor Receptor 1 (FGFR1), FGFR1 (gene 2260) (UniProt P11362); experiment: NVS_ENZ_hFGFR1: NovaScreen (NVS) Enzymatic Assay for human Fibroblast Growth Factor Receptor 1 (FGFR1) (AID 2283159);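 on AC50: hits lower the signal so potencies describe inhibitors of the kinase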
Method in brief: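 Cell-free recombinant kinase with fluorescent substrate, product separated by electrophoretic mobility shift; read 1 hour after dosing, loss of signal relative to DMSO. Initial screen in duplicate at 25 uM, actives followed in concentration series.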

[11] = molecular target: PPP2CA (gene 5515) (UniProt P67775); experiment: NVS_ENZ_hPPP2CA: NovaScreen (NVS) Enzymatic Assay for human Protein Phosphatase 2 Aatalytic subunit Alpha (PPP2CA) (AID 2283199)
Method in brief: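 Recombinant human PPP2CA with fluorescent substrate; product separated from substrate by electrophoretic mobility shift, read 1.33 h after dosing. Duplicate single-point at 25 uM, then singleton concentration-response up to 50 uM; loss of signal versus DMSO.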

[12] = molecular target: human Phosphatase and Tensin Homolog (PTEN), PTEN (gene 5728) (UniProt P60484); experiment: NVS_ENZ_hPTEN: NovaScreen (NVS) Enzymatic Assay for human Phosphatase and Tensin Homolog (PTEN) (AID 2283203)
Method in brief: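 Cell-free recombinant human PTEN with fluorescent substrate; product separated by electrophoretic mobility shift and read by fluorescence 1 h after dosing. Primary screen in duplicate at 25 uM, actives followed in concentration series versus DMSO.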

[13] = molecular target: human Protein Tyrosine Phosphatase Non-receptor Type 2 (PTPN2), PTPN2 (gene 5771) (UniProt P17706); experiment: NVS_ENZ_hPTPN2: NovaScreen (NVS) Enzymatic Assay for human Protein Tyrosine Phosphatase Non-receptor Type 2 (PTPN2) (AID 2283207)
Method in brief: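 Cell-free recombinant enzyme with fluorescent substrate, product separated by electrophoretic mobility shift; read 1 h after dosing. Primary screen single concentration (25 uM) in duplicate; actives followed in concentration series; loss of signal versus DMSO.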

[14] = molecular target: Norway rat Vesicular Monoamine Transporter (VMAT2), neurotransmitter transporter, Slc18a2 (gene 25549) (UniProt Q01827); experiment: NVS_TR_rVMAT2: NovaScreen (NVS) Transporter Assay for Norway rat Vesicular Monoamine Transporter (VMAT2), neurotransmitter transporter (AID 2283376);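 further: actives lower the bound radioligand signal below the DMSO level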
Method in brief: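 Tissue: rat forebrain extract. Format: competitive radioligand binding, cell-free. Timepoint: 1 h. Readout: filter radiodetection/scintillation. Screen: 25 uM in duplicate, then concentration series for actives. Baseline: DMSO.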

[15] = molecular target: human Mitogen-Activated Protein Kinase 1 (MAPK 1), MAPK1 (gene 5594) (UniProt P28482); experiment: NVS_ENZ_hMAPK1: NovaScreen (NVS) Enzymatic Assay for human Mitogen-Activated Protein Kinase 1 (MAPK 1) (AID 2283175)
Method in brief: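 Cell-free recombinant human MAPK1 enzymatic assay, fluorescence/electrophoretic mobility shift read at 1 h; loss of signal vs DMSO. Primary screen in duplicate at 25 uM; actives (e.g. ≥30% inhibition) run as concentration-response up to 50 uM.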

[16] = molecular target: rat Oxytocin Receptor (OXT), Oxtr (gene 25342) (UniProt P70536); experiment: NVS_GPCR_rOXT: NovaScreen (NVS) G Protein-Coupled Receptor Assay for rat Oxytocin Receptor (OXT) (AID 2283330)
Method in brief: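 Radioligand displacement on rat uterine membranes, 1 h incubation, filter-based scintillation counting. Chemicals were screened in duplicate at 25 uM, and those passing threshold were retested in concentration-response up to 50 uM. Loss of binding was fitted versus DMSO.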

[17] = molecular target: human Caspase 2 (CASP2), CASP2 (gene 835) (UniProt P42575); experiment: NVS_ENZ_hCASP2: NovaScreen (NVS) Enzymatic Assay for human Caspase 2 (CASP2) (AID 2283135)
Method in brief: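 E. coli-expressed enzyme in a cell-free protease assay, fluorescence read 1 h after dosing. Compounds at 25 uM in duplicate, with concentration-response up to 50 uM for hits; loss of signal against DMSO baseline.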

[18] = molecular target: human Ephrin type-A Receptor 2 (EphA2), EPHA2 (gene 1969) (UniProt P29317); experiment: NVS_ENZ_hEphA2: NovaScreen (NVS) Enzymatic Assay for human Ephrin type-A Receptor 2 (EphA2) (AID 2283155)
Method in brief: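 Cell-free recombinant EphA2 kinase with specific substrate, 1 h, fluorescence with electrophoretic mobility-shift separation of substrate and product. Primary screen at 25 uM in duplicate; hits retested in singleton concentration-response up to 50 uM, referenced to DMSO.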

[19] = molecular target: Voltage-dependent N-type calcium channel subunit alpha-1B (Rattus norvegicus) (UniProt Q02294); experiment: NVS_IC_rCaChN: NovaScreen (NVS) Ion Channel Assay for rat Calcium Channel, Type N (CaChN) (AID 2283317)
[20] = molecular target: rat Monoamine Oxidase, MAO-B, Central (MAOBC), Maob (gene 25750) (UniProt P19643); experiment: NVS_ENZ_rMAOBC: NovaScreen (NVS) Enzymatic Assay for rat Monoamine Oxidase, MAO-B, Central (MAOBC) (AID 2283238)
Method in brief: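 Compounds were first tested in duplicate at 25 uM against MAO-B from rat brain tissue; those passing the inhibition threshold were retested in concentration series up to 50 uM. Radiodetection by scintillation counting at 1.17 h, analysed against DMSO baseline.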

[21] = molecular target: rat Monoamine Oxidase, MAO-B, Peripheral (MAOBP), Maob (gene 25750) (UniProt P19643); experiment: NVS_ENZ_rMAOBP: NovaScreen (NVS) Enzymatic Assay for rat Monoamine Oxidase, MAO-B, Peripheral (MAOBP) (AID 2283242)
[22] = ATG_M_32_XSP2: Attagene TRANS-FACTORIAL Multi-Species (XSP2) HepG2 Assay for M19 Transcription Factor (Internal Marker) (AID 2283826)
Method in brief: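 Total RNA is taken from compound-treated HepG2 cells after 24 h and reverse-transcribed; reporter cDNA is PCR-amplified, end-labelled with 6-FAM, digested with HpaI for 2h at 37 C and sized by capillary electrophoresis. Activity is fitted in the positive direction against DMSO.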

[23] = CCTE_Harrill_HTTr_Apoptosis_PRF_DMEM_12hr: (Pilot) CCTE's 12-hour Apoptosis Assessment for the High-Throughput Transcriptomics (HTTr) Platform, in MCF-7 cells cultured in phenol red-free DMEM + 10% charcoal-stripped fetal bovine serum, Harrill Lab (AID 2283985; active means hit-call score of the fitted dose curve at least 0.9, where 1 is the maximum; inactive means score below 0.9)
Method in brief: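 MCF-7 cells in phenol red-free DMEM with 10% charcoal-stripped FBS, eight-point dilution series, 12 h exposure. Caspase-3/7 activation imaged by high content imaging with CellEvent Green reagent; bidirectional fit vs DMSO.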

Chain of human Aurora Kinase A - serine/threonine-protein Kinase 6 (AurA), AURKA (gene 6790) (O14965 whole entry, looked up): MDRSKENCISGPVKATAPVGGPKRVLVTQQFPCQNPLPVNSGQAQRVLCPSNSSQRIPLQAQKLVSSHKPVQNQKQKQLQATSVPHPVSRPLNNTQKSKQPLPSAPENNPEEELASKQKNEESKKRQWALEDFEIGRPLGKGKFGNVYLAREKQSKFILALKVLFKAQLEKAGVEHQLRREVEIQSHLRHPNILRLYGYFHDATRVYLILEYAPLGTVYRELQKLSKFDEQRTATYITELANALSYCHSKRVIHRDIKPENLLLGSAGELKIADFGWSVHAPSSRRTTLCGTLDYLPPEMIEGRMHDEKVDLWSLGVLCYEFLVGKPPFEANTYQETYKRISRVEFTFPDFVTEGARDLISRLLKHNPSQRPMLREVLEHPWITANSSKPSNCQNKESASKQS
Chain of Norway rat Vesicular Monoamine Transporter (VMAT2), neurotransmitter transporter, Slc18a2 (gene 25549) (Q01827 whole entry, looked up): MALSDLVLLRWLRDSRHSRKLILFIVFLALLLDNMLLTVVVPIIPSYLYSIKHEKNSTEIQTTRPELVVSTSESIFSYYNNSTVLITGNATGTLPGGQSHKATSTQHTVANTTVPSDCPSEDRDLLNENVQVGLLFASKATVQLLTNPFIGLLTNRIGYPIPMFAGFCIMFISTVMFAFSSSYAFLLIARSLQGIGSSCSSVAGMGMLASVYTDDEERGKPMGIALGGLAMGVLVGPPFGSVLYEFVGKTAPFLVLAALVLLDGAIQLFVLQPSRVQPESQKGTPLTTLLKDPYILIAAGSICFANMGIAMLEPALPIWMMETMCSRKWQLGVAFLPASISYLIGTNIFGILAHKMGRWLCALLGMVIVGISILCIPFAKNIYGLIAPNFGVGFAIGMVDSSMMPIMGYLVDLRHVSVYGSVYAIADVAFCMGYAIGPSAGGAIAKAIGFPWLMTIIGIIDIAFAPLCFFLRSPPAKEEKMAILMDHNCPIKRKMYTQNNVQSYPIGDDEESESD
Chain of human NIMA (Never In Mitosis Gene A)-Related Kinase 2 (NEK2), NEK2 (gene 4751) (P51955 whole entry, looked up): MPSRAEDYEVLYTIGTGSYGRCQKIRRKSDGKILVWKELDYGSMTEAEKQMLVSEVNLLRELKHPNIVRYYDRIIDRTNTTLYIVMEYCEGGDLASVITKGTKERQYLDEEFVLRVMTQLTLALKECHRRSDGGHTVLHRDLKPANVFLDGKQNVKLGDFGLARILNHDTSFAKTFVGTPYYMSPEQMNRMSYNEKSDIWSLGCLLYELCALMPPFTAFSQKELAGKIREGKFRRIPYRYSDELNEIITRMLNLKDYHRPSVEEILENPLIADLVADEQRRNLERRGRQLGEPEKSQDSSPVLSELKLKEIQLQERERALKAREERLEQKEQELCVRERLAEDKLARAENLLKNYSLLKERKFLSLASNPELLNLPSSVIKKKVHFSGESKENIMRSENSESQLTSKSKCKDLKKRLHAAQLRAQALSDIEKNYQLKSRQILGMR
Chain of human Epidermal Growth Factor Receptor (EGFR), EGFR (gene 1956) (P00533 whole entry, looked up): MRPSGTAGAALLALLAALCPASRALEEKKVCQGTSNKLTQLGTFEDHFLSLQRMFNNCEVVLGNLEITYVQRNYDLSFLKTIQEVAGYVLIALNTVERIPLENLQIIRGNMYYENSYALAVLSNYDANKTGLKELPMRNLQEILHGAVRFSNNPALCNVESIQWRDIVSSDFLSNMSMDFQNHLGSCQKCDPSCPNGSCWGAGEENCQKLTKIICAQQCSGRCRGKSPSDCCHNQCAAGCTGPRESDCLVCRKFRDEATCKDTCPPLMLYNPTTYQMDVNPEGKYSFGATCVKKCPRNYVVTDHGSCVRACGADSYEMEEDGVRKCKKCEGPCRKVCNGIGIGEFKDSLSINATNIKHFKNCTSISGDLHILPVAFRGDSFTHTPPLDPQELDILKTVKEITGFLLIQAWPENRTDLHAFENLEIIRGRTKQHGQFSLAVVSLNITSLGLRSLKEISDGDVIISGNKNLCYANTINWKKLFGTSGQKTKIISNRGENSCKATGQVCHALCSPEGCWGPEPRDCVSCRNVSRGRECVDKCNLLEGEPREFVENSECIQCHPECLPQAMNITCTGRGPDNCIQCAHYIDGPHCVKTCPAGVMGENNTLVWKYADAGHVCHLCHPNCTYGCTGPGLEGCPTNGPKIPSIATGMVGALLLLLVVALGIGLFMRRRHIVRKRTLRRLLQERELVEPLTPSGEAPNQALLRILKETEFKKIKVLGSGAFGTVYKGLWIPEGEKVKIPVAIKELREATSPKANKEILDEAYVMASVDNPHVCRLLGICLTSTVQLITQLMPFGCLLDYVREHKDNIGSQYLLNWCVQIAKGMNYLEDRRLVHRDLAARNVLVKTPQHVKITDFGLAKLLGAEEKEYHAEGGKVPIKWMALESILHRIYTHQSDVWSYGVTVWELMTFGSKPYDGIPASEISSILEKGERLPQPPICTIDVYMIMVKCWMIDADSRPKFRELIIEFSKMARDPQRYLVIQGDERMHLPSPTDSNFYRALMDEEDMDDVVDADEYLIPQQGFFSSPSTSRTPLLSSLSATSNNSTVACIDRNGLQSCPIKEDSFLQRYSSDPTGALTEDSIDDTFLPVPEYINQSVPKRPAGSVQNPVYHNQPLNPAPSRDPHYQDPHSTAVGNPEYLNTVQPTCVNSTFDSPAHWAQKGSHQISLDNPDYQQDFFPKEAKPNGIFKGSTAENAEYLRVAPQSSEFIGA
Chain of human Phosphatase and Tensin Homolog (PTEN), PTEN (gene 5728) (P60484 whole entry, looked up): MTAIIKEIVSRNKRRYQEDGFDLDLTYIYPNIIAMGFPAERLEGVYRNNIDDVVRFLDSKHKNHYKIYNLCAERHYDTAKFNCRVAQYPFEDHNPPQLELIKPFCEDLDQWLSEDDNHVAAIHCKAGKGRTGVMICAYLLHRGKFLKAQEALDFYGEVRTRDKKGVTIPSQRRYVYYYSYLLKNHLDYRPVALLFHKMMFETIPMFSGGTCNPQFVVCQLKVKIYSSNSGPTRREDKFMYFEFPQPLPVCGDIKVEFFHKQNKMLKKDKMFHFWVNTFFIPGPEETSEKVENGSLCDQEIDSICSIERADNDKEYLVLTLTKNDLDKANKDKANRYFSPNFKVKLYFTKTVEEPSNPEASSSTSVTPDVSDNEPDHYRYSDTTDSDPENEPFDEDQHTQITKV
Chain of human Raf-1 Proto-Oncogene, serine/threonine Kinase (RAF1), RAF1 (gene 5894) (P04049 whole entry, looked up): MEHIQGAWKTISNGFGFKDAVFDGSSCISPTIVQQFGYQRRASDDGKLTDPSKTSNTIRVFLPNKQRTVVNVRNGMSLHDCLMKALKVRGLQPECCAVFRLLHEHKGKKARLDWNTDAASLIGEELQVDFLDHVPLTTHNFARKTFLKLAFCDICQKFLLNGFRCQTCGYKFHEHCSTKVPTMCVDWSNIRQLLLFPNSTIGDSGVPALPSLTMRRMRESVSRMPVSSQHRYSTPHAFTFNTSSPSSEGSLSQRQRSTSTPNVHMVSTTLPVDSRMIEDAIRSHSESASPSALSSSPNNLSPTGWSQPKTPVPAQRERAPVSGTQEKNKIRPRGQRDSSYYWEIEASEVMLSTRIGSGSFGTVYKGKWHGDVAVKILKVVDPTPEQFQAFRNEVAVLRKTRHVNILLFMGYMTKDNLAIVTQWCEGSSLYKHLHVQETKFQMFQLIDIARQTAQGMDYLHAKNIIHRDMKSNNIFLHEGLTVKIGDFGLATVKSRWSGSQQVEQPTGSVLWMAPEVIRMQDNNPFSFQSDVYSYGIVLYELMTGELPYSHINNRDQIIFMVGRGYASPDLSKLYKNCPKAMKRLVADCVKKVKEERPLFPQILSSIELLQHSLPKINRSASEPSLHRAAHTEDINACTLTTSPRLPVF
Chain of human Tyrosine Protein Kinase Receptor Tie-2 (Tie2), TEK (gene 7010) (Q02763 whole entry, looked up): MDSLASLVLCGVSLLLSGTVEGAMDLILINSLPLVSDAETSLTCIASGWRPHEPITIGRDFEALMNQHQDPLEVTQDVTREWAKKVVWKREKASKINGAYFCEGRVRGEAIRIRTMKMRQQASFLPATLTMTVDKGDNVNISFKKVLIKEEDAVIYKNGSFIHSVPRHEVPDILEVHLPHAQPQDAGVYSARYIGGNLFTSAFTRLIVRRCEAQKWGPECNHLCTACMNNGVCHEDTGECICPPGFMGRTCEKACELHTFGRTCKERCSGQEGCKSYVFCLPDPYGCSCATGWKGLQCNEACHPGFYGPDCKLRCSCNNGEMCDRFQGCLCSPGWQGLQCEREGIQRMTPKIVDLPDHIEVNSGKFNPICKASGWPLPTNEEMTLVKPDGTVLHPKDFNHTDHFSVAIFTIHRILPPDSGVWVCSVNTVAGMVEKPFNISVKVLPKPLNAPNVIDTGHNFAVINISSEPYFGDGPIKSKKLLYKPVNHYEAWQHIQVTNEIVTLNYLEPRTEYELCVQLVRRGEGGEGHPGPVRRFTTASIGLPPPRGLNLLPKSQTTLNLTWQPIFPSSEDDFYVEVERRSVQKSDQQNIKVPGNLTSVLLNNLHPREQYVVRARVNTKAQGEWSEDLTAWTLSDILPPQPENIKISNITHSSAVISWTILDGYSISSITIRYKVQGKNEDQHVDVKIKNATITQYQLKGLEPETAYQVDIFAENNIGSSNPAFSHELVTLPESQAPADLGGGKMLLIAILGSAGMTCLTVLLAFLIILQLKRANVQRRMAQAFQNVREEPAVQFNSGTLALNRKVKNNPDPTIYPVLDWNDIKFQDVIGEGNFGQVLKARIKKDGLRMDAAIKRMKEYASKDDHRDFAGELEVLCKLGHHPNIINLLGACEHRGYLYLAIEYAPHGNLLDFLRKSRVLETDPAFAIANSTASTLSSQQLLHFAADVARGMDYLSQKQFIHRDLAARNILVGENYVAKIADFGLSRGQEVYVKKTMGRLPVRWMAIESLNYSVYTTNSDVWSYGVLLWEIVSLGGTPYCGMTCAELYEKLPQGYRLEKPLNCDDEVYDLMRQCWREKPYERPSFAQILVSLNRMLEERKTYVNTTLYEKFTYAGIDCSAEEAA

CCCCCCCCCCCCCCOS(=O)(=O)O
outcome [1]: inactive
outcome [2]: inactive
AC50 [3]: 24.2 µM (active)

CN1C(=O)N(c2ccccc2Br)Cc2cnc(Nc3ccc4c(c3)OCC(CO)O4)nc21 (stereo not drawn)
outcome [1]: inactive
AC50 [4]: 5.65 µM (active)
AC50 [5]: 0.00229 µM (active)
AC50 [6]: 0.00229 µM (active)
AC50 [7]: 8.54 µM (active)
AC50 [8]: 0.00359 µM (active)

O=C(O)c1ccc2c(c1)nc(C(=O)NC1CCN(C3CC3)CC1)n2Cc1cc(-c2ccc(Cl)s2)on1
outcome [4]: inactive
outcome [9]: inactive

CC/C(=C(/CC)c1ccc(O)cc1)c1ccc(O)cc1
outcome [4]: inactive
outcome [5]: inactive
AC50 [10]: 37 µM (active)
outcome [6]: inactive
outcome [11]: inactive
outcome [12]: inactive
outcome [13]: inactive
outcome [8]: inactive
outcome [9]: inactive
AC50 [14]: 12 µM (active) and 14.7 µM (active) and 20.5 µM (active)

O=C(Nc1ccc([N+](=O)[O-])cc1Cl)c1cc(Cl)ccc1O
outcome [4]: inactive
outcome [15]: inactive

OCCOCCOCCO
outcome [4]: inactive
outcome [12]: inactive
outcome [16]: inactive

CC(C)(O)c1coc(S(=O)(=O)NC(=O)Nc2c3c(cc4c2CCC4)CCC3)c1
outcome [17]: inactive
outcome [12]: inactive

CC(=O)c1ccccc1
outcome [17]: inactive
outcome [18]: inactive

O=C(Oc1ccccc1)c1cccc(C(=O)Oc2ccccc2)c1
outcome [4]: inactive
outcome [5]: inactive
outcome [7]: inactive
outcome [12]: inactive
outcome [9]: inactive

COc1ccc2sc(C(=O)Nc3nnn[nH]3)c(OC(C)C)c2c1
AC50 [4]: 9.98 µM (active)
outcome [10]: inactive
outcome [7]: inactive
AC50 [8]: 25 µM (active)
outcome [9]: inactive

CC(C)(C)c1csc(-c2cc3cc(OCc4ccccc4CC(=O)O)ccc3o2)n1
outcome [4]: inactive
outcome [6]: inactive
outcome [19]: inactive

Cc1oc(-c2ccccc2)nc1CCOc1ccc(C[C@H](Nc2ccccc2C(=O)c2ccccc2)C(=O)O)cc1
outcome [1]: inactive
AC50 [20]: 25 µM (active)
outcome [21]: inactive
outcome [22]: inactive
outcome [23]: inactive
